Pf growth 96h = Primary qHTS for delayed death inhibitors of the malarial parasite plastid, 96 hour incubation; P. falciparum luciferase reporter growth, 96 h; Potency, µM (series often up to 28.7 µM), actives largely listed as inhibitors; 320,000 tested, 6.9% active; AID 504834, 2011
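Parasite growth measured via integrated firefly luciferase reporter in P. falciparum. Infected erythrocytes at 2% hematocrit, 0.05% parasitemia final were treated 96 hours at 37 C under 5% CO2, and luminescence was read.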
Vaccinia Venus = qHTS for Stage-Specific Inhibitors of Vaccinia Orthopoxvirus: Venus Reporter Primary qHTS; Vaccinia virus Venus reporter expression, fluorescence; Potency, µM (titrated, usually from 36.5 µM), usual class: inhibitors; 330,000 tested, 0.46% active; AID 720580, 2013; calls by dose curve; tested in A549 cells; further: nearly all actives have a fitted effect of over 30% in size
Pf growth 48h = Primary qHTS for delayed death inhibitors of the malarial parasite plastid, 48 hour incubation | P. falciparum luciferase growth in erythrocytes, 48 h | Potency, µM (titrated, usually from 28.7 µM), hits mostly inhibitors | 310,000 tested, 5.9% active | AID 504832, 2011
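First compound was added to culture medium, then infected red cells at 0.1% parasitemia and 2% hematocrit (final). After incubation at 37 C under 5% CO2, luciferase detection reagent was dispensed and light output recorded.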
VACV mCherry inh = qHTS for Stage-Specific Inhibitors of Vaccinia Orthopoxvirus: mCherry Reporter Primary qHTS | Vaccinia virus mCherry reporter infection, fluorescence | Potency, µM (series often up to 36.5 µM), actives largely listed as inhibitors | 310,000 tested, 0.63% active | AID 720579, 2013; calls by dose curve; tested in A549 cells; further: nearly all actives have a fitted effect of over 35% in size
AMA1-RON2 inh = qHTS for Inhibitors of AMA1-RON; Towards Development of Antimalarial Drug Lead: Primary Screen; AlphaScreen AMA1-biotinylated RON2 peptide binding; Potency, µM (series often up to 58.2 µM), most hits filed as inhibitors; 360,000 tested, 0.2% active; further: nearly all actives have a fitted effect of over 45% in size
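AMA1 (3D7) with his tag at 25 nM final met compounds first, then biotinylated RON2 peptide at 25 nM; detection used donor plus acceptor beads, 10 µg/mL apiece, read by AlphaScreen after 30 min at room temperature.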
Numbers stand for hits; – = inactive; ? = inconclusive; · = not tested or not shown; ! = not active in a repeat; [ ] = another dose, or the depositor's remark. Most compounds without a hit are left out; they make up all but 8.7% or so of the library. Unless noted, the call rests on the fitted dose curve; in most records, active means well fitted curve in the direction sought with a large enough effect; inconclusive means small, poorly fitted or top-dose-only effect, or another doubt; inactive means no such curve, though single readings can be large; an effect the other way counts as inactive or inconclusive.

SMILES	Pf growth 96h	Vaccinia Venus	Pf growth 48h	VACV mCherry inh	AMA1-RON2 inh
COc1ccc(CNC(=O)C2=C(C)C(=O)OC23CCN(C(C)=O)CC3)cc1	·	–	·	–	·
COc1cccc(NC(=O)C2CCCN2S(=O)(=O)c2ccc3nc(-c4ccccc4)[nH]c3c2)c1 (stereo not given)	·	–	·	–	·
N/C(=N\OC(=O)c1ccc2ccccc2c1)c1ccc(Br)cc1	–	–	13.1µM	–	–[2.32 µM]
COc1cc([C@@H]2c3cc4c(cc3[C@@H](NC3CCN(Cc5ccccc5)CC3)[C@H]3COC(=O)[C@H]23)OCO4)cc(OC)c1O	0.17µM	·	0.74µM	·	·
O=C(NC12CC3CC(CC(C3)C1)C2)c1ccccc1O	·	–	7.38µM	–	–
COc1cc(C2c3cc4c(cc3C(O)C3COCC23)OCO4)cc(OC)c1OC (stereo not given)	·	–	·	?	–
COc1ccc(N(CC(=O)N2CCc3ccccc3C2)S(=O)(=O)c2c(C)nn(C)c2C)cc1	1.17µM	–	·	–	–
O=C(NC1CCCC1)c1cn(C2CCCN(Cc3ccc4c(c3)OCCO4)C2)nn1 (stereo not given)	·	–	·	–	·
CCC(=C(c1ccc(OC)cc1)c1ccc(OC)cc1)c1cn(CC(O)CN2CCN(C)CC2)c2ccccc12 (stereo not given)	·	?	9.28µM	?	?
O=c1[nH]c(=S)c2[nH]cnc2[nH]1	·	–	·	–	·
O=C(Nc1ccccc1Cc1ccccc1)c1oc2ccccc2c1COc1ccccc1	10µM	–	?	–	–[2.32 µM]
CCOC(=O)c1sc(N2C(=O)c3oc4cc(C)c(C)cc4c(=O)c3C2c2ccc(C)cc2)nc1C (stereo not given)	·	–	·	–	·
N/C(=N\OC(=O)c1ccc(Br)o1)c1cccnc1	–	–	–	–	–
CCCN(CC(=O)Nc1cccc(S(N)(=O)=O)c1)CC(=O)Nc1ccc(F)c(F)c1F	–	·	–	·	–
COC(=O)CNC(c1ccccc1)c1cc(Br)ccc1NC(C)=O (stereo not given)	–	–	–	–	–
O=C(NNC(=O)C1CC1c1ccccc1)c1ccccc1F (stereo not given)	?	–	–	–	–
COc1ccccc1OCC(=O)NNC(=O)C1CCN(c2ncnc3sc(C)c(C)c23)CC1	–	·	?	·	–
Cc1csc2nc(O)c(C(=O)NC3CCCCC3)c(=O)n12	5.86µM	–	11.7µM	–	–
O=C(Nc1nccs1)[C@@H]1CC=C[C@@H]2CCN(C3CC3)C(=O)[C@@H]21	·	–	·	–	·
Cc1ccc2c(c1)C(=O)OC(C(=O)Nc1ncc(Cc3ccc(C(C)C)cc3)s1)C2 (stereo not given)	·	–	·	–	·
CSc1nnc(NC(=O)c2cc(=O)c3cc(C)c(C)cc3o2)s1	·	–	·	–	·
Cc1csc2nc(O)c(C(=O)NC3CCCCCC3)c(=O)n12	?	–	11.7µM	–	–
c1ccc(-c2cn(C[C@H]3CC[C@H](Cn4cc(-c5ccccn5)nn4)O3)nn2)nc1	–	–	?	–	1µM
COc1cc(C2c3cc4c(cc3OC(NNC(N)=O)C2C)OCO4)cc(OC)c1OC (stereo not given)	·	?	·	–	–
O=C(Nc1ccc2c(c1)OCO2)C1CCN(c2ccc(S(=O)(=O)N3CCOCC3)cc2)CC1	?	–	?	–	–
SMILES	Pf growth 96h	Vaccinia Venus	Pf growth 48h	VACV mCherry inh	AMA1-RON2 inh
O=C(NCCCN1CCOCC1)c1cc(-c2ccc(Cl)s2)nc2ccccc12	?	–	16.5µM	–	–
Cc1cc(NC(=O)CSc2nccn2-c2cccc(C)c2C)no1	8.28µM	–	?	–	–
Cc1cccc(NC(=O)[C@@H](NC(=O)N2C[C@H]3C[C@@H](C2)c2cccc(=O)n2C3)C(C)C)c1	5.22µM	–	–	–	–
CCOc1ccc(OC(=O)c2c(-c3ccccc3Cl)noc2C)cc1	·	–	·	–	·
COC(=O)c1c(OCc2ccccn2)cc(=O)n2c1CCN(C(=O)c1n[nH]c3c1CCCC3)CC2	·	–	·	–	·
CCC(C(=O)Nc1nnc2n1CCS2)c1ccccc1 (stereo not given)	·	–	·	–	·
Cc1cccc(-n2c3nc(=O)[nH]c(=O)c-3cc3c(Cl)cccc32)c1C	·	–	·	–	·
C[N+]1(CC(=O)c2ccc(I)cc2)CCOCC1	·	–	·	–	·
CCOC(=O)c1nnn(-c2nonc2-n2cccc2)c1C	?	–	?	·	–
O=C(Nc1ccc(Oc2ccc(Cl)cc2)cc1)c1ncn[nH]1	–	–	9.28µM	–	–
Cc1cnc(CN2CCCC(C(=O)c3ccc4c5c(cccc35)CC4)C2)[nH]1 (stereo not given)	?	–	?	–	–
Cn1cccc1CNCCc1ccccc1F	2.62µM	–	–	–	–
COc1ccc(CC(=O)N2CCc3cc(OC)c(OC)cc3C2)cc1	–	–	–	–	–
CCCNC(=O)c1ccc(N2CC3CC(C2)c2cccc(=O)n2C3)c(NC(=O)Nc2ccc(CC)cc2)c1 (stereo not given)	–	·	?	·	–
COc1[nH]c(/N=C/c2ccco2)c(C#N)c1C#N	·	–	·	–	·
Cc1ccc(-c2cn(-c3ccccc3)c3[n+]2CCCS3)cc1	0.37µM!	?	1.04µM	·	–
CCCN(CC(=O)Nc1cccc(Br)c1)CC(=O)Nc1ccc(F)c(F)c1F	3.7µM	?	?	–	–
O=C(Nc1ncccn1)C12CC3CC(CC(C3)C1)C2	–	–	–	–	–
CCN(CC(=O)NCc1cccs1)C(=O)/C=C/c1cc(Br)ccc1OC(F)F	10µM	·	?	·	–
O=C1CN(C(=S)NC(=O)c2ccccc2[N+](=O)[O-])CCN1	7.4µM	·	–	·	–
O=C(NCCN1CCOCC1)c1cc(-c2ccc(F)cc2)nc2ccccc12	–	–	?	–	–
COc1cccc(NC(=O)Nc2cc(C(=O)NC(C)C)ccc2N2CC3CC(C2)c2cccc(=O)n2C3)c1 (stereo not given)	–	·	11.7µM	·	–
O=C(CCc1nc2cccnc2n1-c1ccccc1)Nc1ccc(Cl)c(Cl)c1	·	–	·	–	·
COC1(C(F)(F)F)NC(=O)N(c2ccc(F)cc2)C1=O (stereo not given)	·	–	·	–	·
O=C1C(Cl)=C(N2CCCCC2)C(=O)C(Cl)=C1c1cnc(N2CCCCC2)s1	–	·	10.4µM	·	8.91µM
COC(=O)CNC(c1ccccc1Cl)c1cc(Br)ccc1NS(=O)(=O)c1ccc(C)cc1 (stereo not given)	–	–	3.29µM	–	–
